Active and inactive are the calls of the source.

The test system of test [1] is Human papillomavirus type 1a protein E7 (residues 44-93). The experiment in a line: HPV1a E7 fragment binders on microarrays, primary screen, biochemical, small-molecule microarray, residues 44-93, 635 nm fluorescence (AID 1108).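 Further: E7 fragment applied at 1 µg/mL in TBST for 1 h at 4 C; score combines spot fluorescence with its signal to noise ratio.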 The settings on record: small-molecule microarray binding, fluorescence 635 nm; higher = more signal.
Test [2] in a line: modulators of HCV replicon luciferase signal, primary screen, HCV replication inhibitor project, Huh7 cells, luciferase reporter (AID 1109).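 Further: huh7 hepatoma cells harbouring a luciferase neomycin HCV replicon reporter; luciferase luminescence as measure of HCV replicon replication; test concentration not given here.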 The settings on record: 48 h, higher = more signal. For orientation: In antiviral work, replicon cells carry a viral genome segment that copies itself.
The target in test [3] is Left-right determination factor 2 (Homo sapiens) (UniProt O00292). Put plainly: LEFTY2 binders on small-molecule microarrays, primary screen, biochemical, small-molecule microarray, 635 nm fluorescence scan (AID 1110). The settings on record: LEFTY2 binding, higher = more signal.
Test [4] deals with Calmodulin-1 (Homo sapiens) (UniProt P0DP23). The experiment in a line: CALM1 binders on microarrays, EGTA buffer, profiling panel, biochemical, small-molecule microarray, Cy5-labelled CALM1 (AID 1111).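 Further: labelled calmodulin applied in Tris saline Tween buffer holding calcium plus EGTA and DTT.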 The settings on record: Cy5-CALM1 binding fluorescence, higher = more signal.
Test [5] has the same target. Put plainly: calcium-bound CALM1 binders on microarrays, profiling panel, artefact control for SMM control-protein annotation, biochemical, small-molecule microarray, Cy5-labelled CALM1, plus calcium (AID 1112).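 Further: score merges spot fluorescence with signal to noise from triplicate slides.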 The following applies: Cy5-CALM1 binding fluorescence, higher = more signal.
Test [6] is described as follows: small-molecule microarray binders of probe aWnt5a, primary screen, biochemical, biotinylated probe, 635/667 nm fluorescence (AID 1113).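 Further: score merges 667 nm fluorescence intensity with signal-to-noise per printed feature.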 The following applies: higher = more signal.
Test [7] can be described thus: small-molecule microarray binders of probe aShh, primary screen, biochemical, biotinylated probe, 635/667 nm fluorescence (AID 1114).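 Further: probe is biotin-labelled aShh protein from a stem cell growth factor screen; measures binding of labelled protein to compounds printed on the slide; score merges feature fluorescence at 667 nm with signal-to-noise.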 The following applies: higher = more signal.
Test [8] is described as follows: small-molecule microarray binders of probe aNog, primary screen, biochemical, biotinylated probe, 635/667 nm fluorescence (AID 1115).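 Further: probe is biotinylated aNog protein used at 0.15 µg/mL for 1 h at 4 C; z-score combines 667 nm fluorescence of each spot with its signal to noise.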 The settings on record: higher = more signal.
Test [9] deals with Torsin-1A-interacting protein 1 (Homo sapiens) (UniProt Q5JTV8). The experiment in a line: LAP1 binders from COS7 cell lysate, primary screen, small-molecule microarray, 635/667 nm fluorescence (AID 1116). The following applies: COS7-hLAP1 lysate binding, 635 nm fluorescence, higher = more signal.
Test [10] concerns the target Alpha-bungarotoxin (Bungarus multicinctus) (UniProt P60615). The experiment in a line: alpha-bungarotoxin binders on microarray, profiling panel, artefact control for SMM control protein annotation, biochemical, small-molecule microarray, Alexa647 label, 635/667 nm fluorescence (AID 1117). The following applies: alpha-BTX-A647 binding fluorescence, higher = more signal.

Another test deals with Albumin (Bos taurus) (UniProt P02769). Put plainly: bovine serum albumin binders on microarray, profiling panel, artefact control for SMM control protein annotation, biochemical, small-molecule microarray, Alexa647 label, 635/667 nm fluorescence (AID 1118).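 Further: score merges 667 nm emission intensity and signal-to-noise per printed compound spot.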 The settings on record: BSA-A647 binding, fluorescence 635 nm, higher = more signal.
A short description of test [11]: small-molecule microarray binders of probe aXIP, primary screen, biochemical, NeuroSMM set, 635/667 nm fluorescence (AID 1119).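 Further: probe is the protein aXip251-270 applied at 1 µg/mL to compound-printed slides; binding of probe to printed compounds measured as 667 nm fluorescence plus signal to noise.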 The following applies: higher = more signal, called active from +8 up or from −8 down.
Test [12] is described as follows: small-molecule binders of probe aNOTCH3, primary screen, biochemical, small-molecule microarray, 635/667 nm fluorescence (AID 1120).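 Further: probe is a biotin-tagged antibody raised against NOTCH3 rather than NOTCH3 protein; score merges spot fluorescence near 667 nm with spot signal to noise.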 The settings on record: higher = more signal.
The nature of test [13]: small-molecule binders of probe aNOTCH2, primary screen, biochemical, small-molecule microarray, 635/667 nm fluorescence (AID 1121).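 Further: score merges feature fluorescence read at 667 nm with its signal to noise.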 The following applies: higher = more signal.
For test [14], the target named is Carbonic anhydrase 2 (Homo sapiens) (UniProt P00918). Put plainly: CAII small-molecule binders, profiling panel, biochemical, small-molecule microarray, Alexa647-labelled CAII (AID 1122). The settings on record: CAII-A647 binding fluorescence, higher = more signal.
A short description of test [15]: COS7 lysate on small-molecule microarray, probe aHis, 635 nm (AID 1123).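 Further: z-score combines 667nm fluorescence intensity with signal-to-noise per printed compound spot.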 The settings on record: COS7 cell lysate, fluorescence, higher = more signal.
A short description of test [16]: compound binding in COS7 lysate, probe aLAP1, primary screen, cell lysate, small-molecule microarray (AID 1124).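 Further: lysate comes from COS7 cells expressing LAP1 and is applied at 0.3 µg/mL; score merges spot fluorescence near 667 nm with signal-to-noise over triplicate slides.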 The following applies: probe aLAP1, fluorescence, higher = more signal.
The test system of the next test is Sam68 (KHDRBS1). Put plainly: Sam68 small-molecule binders, primary screen, biochemical, small-molecule microarray, 635 nm fluorescence (AID 1125).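 Further: score merges 667 nm channel intensity with signal to noise over triplicate slides.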 The following applies: small-molecule microarray binding, higher = more signal.
Test [17] deals with Chordin-like protein 2 (CHRDL2). The experiment in a line: CHRDL2 small-molecule binders, primary screen, biochemical, small-molecule microarray, 635 nm fluorescence (AID 1126).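 Further: printed compound slides probed with Chrdl2 protein at 4 µg/mL for 1 h at 4 C; score merges 667 nm emission intensity with signal to noise over three replicate slides.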 The settings on record: small-molecule microarray binding, fluorescence 635 nm; higher = more signal.
In test [18] the target is Concanavalin-A (Canavalia ensiformis) (UniProt P02866). The experiment in a line: ConA small-molecule binders, primary screen, artefact control for SMM control protein annotation, biochemical, small-molecule microarray, Alexa647 label, 635 nm (AID 1127).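 Further: z combines 667 nm emission intensity with signal-to-noise across three replicate slides.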 The following applies: ConA-A647 binding fluorescence, higher = more signal.
Sequence of Concanavalin-A (Canavalia ensiformis) (P02866 whole entry, looked up): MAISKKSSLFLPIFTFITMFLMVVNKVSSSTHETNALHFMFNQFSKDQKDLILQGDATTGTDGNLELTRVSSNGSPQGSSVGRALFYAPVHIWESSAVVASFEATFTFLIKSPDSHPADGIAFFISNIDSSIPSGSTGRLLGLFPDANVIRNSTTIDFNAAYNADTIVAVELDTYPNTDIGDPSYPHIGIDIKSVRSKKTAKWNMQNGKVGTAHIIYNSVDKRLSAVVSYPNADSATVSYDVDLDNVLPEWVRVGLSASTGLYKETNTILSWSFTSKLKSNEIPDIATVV

Sequence of Left-right determination factor 2 (Homo sapiens) (O00292 whole entry, looked up): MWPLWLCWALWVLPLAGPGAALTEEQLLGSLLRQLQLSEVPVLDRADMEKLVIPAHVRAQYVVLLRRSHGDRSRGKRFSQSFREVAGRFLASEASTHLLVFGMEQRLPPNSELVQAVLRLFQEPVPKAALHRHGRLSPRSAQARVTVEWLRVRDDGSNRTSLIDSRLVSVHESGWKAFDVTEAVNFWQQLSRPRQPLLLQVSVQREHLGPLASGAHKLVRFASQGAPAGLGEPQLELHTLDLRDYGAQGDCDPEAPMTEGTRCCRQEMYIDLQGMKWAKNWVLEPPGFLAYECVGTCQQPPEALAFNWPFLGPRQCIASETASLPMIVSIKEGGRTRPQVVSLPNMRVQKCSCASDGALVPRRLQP
Sequence of Torsin-1A-interacting protein 1 (Homo sapiens) (Q5JTV8 whole entry, looked up): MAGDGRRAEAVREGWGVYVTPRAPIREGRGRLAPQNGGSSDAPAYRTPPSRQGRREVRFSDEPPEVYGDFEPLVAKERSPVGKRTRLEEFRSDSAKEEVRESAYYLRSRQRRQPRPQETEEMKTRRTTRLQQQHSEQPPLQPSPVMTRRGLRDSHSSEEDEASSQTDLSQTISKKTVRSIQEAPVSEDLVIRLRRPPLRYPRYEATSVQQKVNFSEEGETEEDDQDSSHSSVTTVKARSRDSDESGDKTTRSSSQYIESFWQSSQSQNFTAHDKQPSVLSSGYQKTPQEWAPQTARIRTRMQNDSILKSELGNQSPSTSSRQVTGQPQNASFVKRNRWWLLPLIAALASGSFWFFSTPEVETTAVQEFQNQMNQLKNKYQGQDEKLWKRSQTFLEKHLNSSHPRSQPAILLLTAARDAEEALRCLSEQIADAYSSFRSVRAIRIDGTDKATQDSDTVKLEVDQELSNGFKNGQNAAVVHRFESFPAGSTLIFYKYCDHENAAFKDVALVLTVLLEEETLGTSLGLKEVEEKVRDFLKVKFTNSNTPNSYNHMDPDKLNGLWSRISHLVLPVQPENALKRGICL
Sequence of Alpha-bungarotoxin (Bungarus multicinctus) (P60615 whole entry, looked up): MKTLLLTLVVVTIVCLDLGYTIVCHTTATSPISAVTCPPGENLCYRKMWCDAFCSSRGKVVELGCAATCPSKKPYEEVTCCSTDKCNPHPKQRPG
Sequence of Albumin (Bos taurus) (P02769 whole entry, looked up): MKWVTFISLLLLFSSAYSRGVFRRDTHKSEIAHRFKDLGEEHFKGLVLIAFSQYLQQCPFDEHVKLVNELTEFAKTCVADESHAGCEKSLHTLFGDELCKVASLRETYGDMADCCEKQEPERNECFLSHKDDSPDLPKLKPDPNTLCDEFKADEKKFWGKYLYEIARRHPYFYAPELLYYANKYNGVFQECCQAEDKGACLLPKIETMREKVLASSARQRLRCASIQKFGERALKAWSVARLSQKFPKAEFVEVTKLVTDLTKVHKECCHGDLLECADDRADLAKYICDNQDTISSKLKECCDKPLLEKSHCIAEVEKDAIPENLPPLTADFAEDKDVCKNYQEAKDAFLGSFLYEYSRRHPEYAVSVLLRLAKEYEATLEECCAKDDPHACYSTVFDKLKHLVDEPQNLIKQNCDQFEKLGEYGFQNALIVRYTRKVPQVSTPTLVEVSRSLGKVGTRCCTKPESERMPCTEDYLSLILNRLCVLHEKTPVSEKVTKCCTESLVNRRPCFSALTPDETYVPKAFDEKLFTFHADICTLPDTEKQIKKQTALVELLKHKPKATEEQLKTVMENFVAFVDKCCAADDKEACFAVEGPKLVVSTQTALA

Turning to `CC(C)[Si](C#C[Si](C(C)C)(C(C)C)C(C)C)(O[C@H](C)c1cn(Cc2ccccc2)nn1)C(C)C`, the composite z-score was 1.2 in test [1]; 0.409 in [3]; 0.634 in test [4]; 0.142 in test [5]; -0.0893 in test [6]; -0.221 in test [7]. Also, the composite z-score in [8] was -0.33; in test [9], 0.182; in [10], 0.717; with Albumin (Bos taurus), 0.551; in test [12] it was 0.379; in test [13], -0.0956. In addition, the composite z-score in test [14] amounted to 0.48; in test [15], 0.664; in test [16] it was 0.177; in the test on Sam68 (KHDRBS1) it was 1.03; in test [17] it was 0.289; in [18], 0.598. In test [2], this compound displayed a z-score of 0.16. Besides, the composite Z-score in test [11] is -0.539 (inactive).

For the compound `COc1ccc([C@H]2C[C@H]3C(Br)=C[C@@]2(CO)C(=O)[C@]32CO2)cc1`, the composite z-score in test [1] was -0.368; in test [3], 0.122; in test [4] it was -0.282; in [5] it was -0.38; in test [6] it was 0.0286; in test [7] it was -0.262. For the same compound, the composite z-score was -0.0827 in test [8]; 0.291 in test [9]; 0.0471 in test [10]; -0.613 in the test with Albumin (Bos taurus); -0.103 in test [12]; -0.0684 in test [13]. In addition, the composite z-score in test [14] was 0.0574; in [15], -0.128; in test [16], 0.289; in the test with Sam68 (KHDRBS1) it was -0.318; in test [17], 0.282; in test [18], 0.178. In test [2], this compound registered a z-score of -2.02. Moreover, the composite Z-score in test [11] was -0.0805 (inactive).

On to `C=CC[C@]1(C(=O)N2CCOCC2)N=C(c2ccc(OCCCO)cc2)O[C@H]1c1ccccc1N=[N+]=[N-]`, for which the composite z-score was found to be 1.47 in test [1]; 0.258 in test [3]; 1.47 in test [4]; 0.667 in test [5]; 0.0839 in test [6]; 0.308 in test [7]. Moreover, the composite z-score in test [8] is 1.76; in test [9], 1.9; in test [10] it was 0.92; with Albumin (Bos taurus) it was 0.561; in test [12], 0.298; in test [13], -0.0896. The composite z-score in [14] was 0.751; in test [15] it was 2.77; in test [16], 0.647; in the test with Sam68 (KHDRBS1), 1.29; in test [17], -0.521; in test [18], 1.09. The same compound yielded a z-score in test [2] of -1.43. For the same compound, the composite Z-score in test [11] is 0.193 (inactive).

`COC(=O)[C@@]1(Cc2ccccc2)[C@H]2c3cc(C(=O)N(C)C)n(Cc4ccc(OC)c(OC)c4)c3C[C@H]2CN1C(=O)c1ccccc1`: the composite z-score is 1.46 in [1]; -0.394 in test [3]; 1.71 in [4]; 0.873 in test [5]; 0.229 in test [6]; 0.187 in test [7]. Further, the composite z-score was determined as 2.35 in test [8]; 1.1 in [9]; 1.07 in test [10]; 0.864 in the test with Albumin (Bos taurus); 0.775 in [12]; 0.318 in test [13]. The composite z-score in [14] was 0.467; in test [15], 3.07; in [16], 0.463; with Sam68 (KHDRBS1), 1.29; in test [17], -0.78; in [18], 0.829. Moreover, the z-score in test [2] was -2.35. Besides, the composite Z-score in test [11] is 0.0388 (inactive).

As to `C=CCNC(=O)[C@@H]1[C@H]2C(=O)O[C@H](c3ccccc3)[C@H](c3ccccc3)N2[C@H](c2ccc(OCCO)cc2)[C@@]12C(=O)N(C(=O)OCCOC)c1ccc(C#CCC(C(=O)OC)C(=O)OC)cc12`, the composite z-score in test [1] is 0.805; in test [3], 0.969; in test [4] it was 1.61; in test [5], 0.105; in test [6], -0.0302; in [7], 0.199. Further, the composite z-score in test [8] was 0.804; in test [9], 1.03; in [10], 1.26; with Albumin (Bos taurus), 0.371; in [12], 0.199; in test [13], 0.0278. Further, the composite z-score in test [14] turned out to be 0.637; in [15] it was 1.37; in [16], 1.05; in the test with Sam68 (KHDRBS1), 1.31; in test [17] it was 0.665; in [18], 1.09. The compound further gave a z-score in [2] of -1.5. The composite Z-score in [11] is 0.0558 (inactive).

`COc1ccc([C@H]2C[C@H]3C(I)=C[C@@H]2C(=O)[C@]32CO2)cc1`: the composite z-score in test [1] is -1.2; in test [3], 0.178; in test [4], -0.978; in test [5] it was -1.53; in test [6], -0.222; in test [7], -0.407. Moreover, the composite z-score in [8] is -0.1; in test [9], 0.498; in test [10], 0.957; in the test with Albumin (Bos taurus), -0.63; in [12], 0.0242; in test [13] it was -0.156. The composite z-score is -0.267 in [14]; -0.442 in test [15]; -0.154 in [16]; -0.889 in the test on Sam68 (KHDRBS1); 0.189 in test [17]; -0.0546 in test [18]. The z-score in test [2] is -3.32. The composite Z-score in test [11] is -0.617 (inactive).
